# Inconclusive results are not listed. The source made the active and inactive calls. Unless noted, calls come from the whole dose curve; as a rule, active = well fitted curve in the direction sought with a large enough effect; inconclusive = small, poorly fitted or top-dose-only effect, or another doubt; inactive = no such curve, though single readings can be large; an effect the other way counts as inactive or inconclusive.
# Experiments:
# [1] = molecular target: Lysosomal acid glucosylceramidase (Homo sapiens) (UniProt P04062); assay: Glucocerebrosidase-p2 (AID 348; in the data active = potency below about 10 µM; note: potency is the fitted concentration of half-maximal effect); settings: purified GBA, blue fluorogenic substrate, 40 min
# Chain of Lysosomal acid glucosylceramidase (Homo sapiens) (P04062 whole entry, looked up): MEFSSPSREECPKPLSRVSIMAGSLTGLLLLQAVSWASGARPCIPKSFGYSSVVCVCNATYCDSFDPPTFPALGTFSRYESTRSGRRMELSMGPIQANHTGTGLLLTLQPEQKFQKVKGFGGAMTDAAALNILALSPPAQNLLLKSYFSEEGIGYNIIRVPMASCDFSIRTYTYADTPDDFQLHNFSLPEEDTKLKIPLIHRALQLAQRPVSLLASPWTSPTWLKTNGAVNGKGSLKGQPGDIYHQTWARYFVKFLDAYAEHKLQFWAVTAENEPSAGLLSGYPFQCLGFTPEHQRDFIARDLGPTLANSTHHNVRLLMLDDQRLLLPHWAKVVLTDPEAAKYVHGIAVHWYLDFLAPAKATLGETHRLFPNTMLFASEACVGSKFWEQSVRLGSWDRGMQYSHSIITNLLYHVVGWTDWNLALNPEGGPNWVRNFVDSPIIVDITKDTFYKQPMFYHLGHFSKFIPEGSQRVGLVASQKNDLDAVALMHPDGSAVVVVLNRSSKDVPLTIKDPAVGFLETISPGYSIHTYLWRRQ
# In short: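 Compounds titrated from 0.6 nM upwards against 0.2 nM enzyme in pH 5.9 citric acid/KH2PO4, taurocholate, tween-20; blue fluorogenic substrate 80 uM, 40 min room temperature, stopped and read Ex 365/Em 440 for AC50.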
# [2] = AP1 Signaling Pathway (AID 357; active = well fitted curve in either direction with a large enough effect, not every such curve was filed as active;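 note: ME-180 reporter cells stimulated with EGF at its EC50 level; % is set by controls: 0 for no effect and ±100 for the full control effect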); settings: ME-180 AP-1-bla reporter, EGF-induced, beta-lactamase ratio, 5 h; at 7.69 µM (top of the series) unless noted
# In short: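 Modulation of EGF-driven AP-1 transcription was assessed with a beta-lactamase reporter in ME-180 cells. Compound and EC50 EGF were co-incubated 5 hours at 37 °C before 2.5-hour CCF4 loading at room temperature and dual-emission reading.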
# [3] = NFAT Signaling Pathway (AID 444; active = well fitted curve in either direction with a large enough effect, not every such curve was filed as active;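 note: carbachol stimulus at about its EC50 of 1 µM final; % is set by controls: 0 for no effect and ±100 for the full control effect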); settings: Jurkat NFAT-bla M1, carbachol, beta-lactamase ratio, 5 h; at 7.69 µM (top of the series) unless noted
# In short: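 Read-out: CCF4 FRET ratio (460 nm/530 nm) after 1 h RT dye loading, used for %activity and AC50 from titration series. Cells: Jurkat NFAT-β-lactamase/M1 line, treated with compound plus 1 uM carbachol for 5 h, 37 °C.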
# [4] = Stat Signaling Pathway (AID 446; active = well fitted curve in either direction with a large enough effect, not every such curve was filed as active;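 note: ME-180 cervical cancer cells given 40 pM IL-6 alongside compound; SIE-controlled beta-lactamase reporter measured as 460/530 nm FRET emission ratio; % is set by controls: 0 for no effect and ±100 for the full control effect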); settings: ME-180 (cervical carcinoma) SIE beta-lactamase reporter, IL-6 stimulated, 5 h; at 7.69 µM (top of the series) unless noted
# In short: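 IL-6/STAT signaling read in ME-180 cells via an SIE beta-lactamase reporter. Stimulus was 40 pM IL-6 (its AC50) for 5 hrs, so both activation and inhibition register.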
# [5] = molecular target: Glucocorticoid receptor (Homo sapiens) (UniProt P04150); assay: GR-GFP Redistribution (AID 450;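 active = compounds whose dose series gives a full or clear partial fitted curve of increased nuclear translocation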; note: potency is the fitted concentration of half-maximal effect); settings: U2OS GR-GFP nuclear translocation, laser cytometry, 2 h
# Chain of Glucocorticoid receptor (Homo sapiens) (P04150 whole entry, looked up, the tested form may be a part): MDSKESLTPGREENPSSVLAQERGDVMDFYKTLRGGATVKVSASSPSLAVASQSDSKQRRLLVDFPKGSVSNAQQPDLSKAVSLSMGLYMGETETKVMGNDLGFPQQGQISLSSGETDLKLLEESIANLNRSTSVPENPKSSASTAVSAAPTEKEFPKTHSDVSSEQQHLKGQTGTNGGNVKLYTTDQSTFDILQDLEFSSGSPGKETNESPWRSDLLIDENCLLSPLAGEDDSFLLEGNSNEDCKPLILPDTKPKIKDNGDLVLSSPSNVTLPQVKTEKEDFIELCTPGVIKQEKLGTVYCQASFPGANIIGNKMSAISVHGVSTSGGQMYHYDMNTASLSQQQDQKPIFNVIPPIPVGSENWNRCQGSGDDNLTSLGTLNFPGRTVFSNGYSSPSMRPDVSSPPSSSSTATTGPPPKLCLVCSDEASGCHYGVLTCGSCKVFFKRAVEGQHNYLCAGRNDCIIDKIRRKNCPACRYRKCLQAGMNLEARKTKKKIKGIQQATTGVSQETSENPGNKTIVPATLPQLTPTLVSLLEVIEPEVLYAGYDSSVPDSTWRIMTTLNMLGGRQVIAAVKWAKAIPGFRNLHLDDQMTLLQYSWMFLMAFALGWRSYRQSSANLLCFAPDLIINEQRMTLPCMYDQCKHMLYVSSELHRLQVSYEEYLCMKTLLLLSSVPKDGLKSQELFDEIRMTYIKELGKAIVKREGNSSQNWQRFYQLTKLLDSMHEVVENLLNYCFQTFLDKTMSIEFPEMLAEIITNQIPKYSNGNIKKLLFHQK
# [6] = molecular target: Glucocorticoid receptor (Homo sapiens) (UniProt P04150); assay: GR-EFC Redistribution (AID 451; calls by dose curve; note: potency is the fitted concentration of half-maximal effect); settings: CHO-K1 GR-EFC translocation, beta-gal luminescence, 2 h
# In short: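 Translocation of GR-ED fusion to nuclear EA restores b-gal, read by luminescence after 1 h room-temperature detection. Engineered CHO-K1 biosensor cells, 1,000/well, exposed 2 h at 37 C to titrations up to 46 uM final.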
# [7] = molecular target: Mitogen-activated protein kinase 10 (Mus musculus) (UniProt Q61831); assay: JNK3 AlphaScreen Assay (AID 530; active = well fitted curve in either direction with a large enough effect, not every such curve was filed as active;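 note: kinase came from lysate of stimulated human HepG2 cells; signal reports phosphorylation of biotinylated GST-cJun 1-79 at Ser73 with 10 µM ATP; % is set by controls: 0 for no effect and ±100 for the full control effect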); settings: JNK3 lysate, c-Jun phosphorylation; series mostly up to 57.1 µM
# In short: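 Room-temperature AlphaScreen kinase assay; pre-activated HepG2 lysate as JNK3 source, biotin-GST-cJun(1-79) substrate, 10 uM ATP, compound 15 min preincubation.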
# [8] = molecular target: 3',5'-cyclic-AMP phosphodiesterase 4B (Homo sapiens) (UniProt Q07343); assay: qHTS Assay for Inhibitors of PDE-IV (AID 607; active = well fitted activation curve with a large enough effect in the main read-out, with a control signal flat, not every such curve was filed as active; note: % of control where 0% means no effect); settings: HEK293 ACTOne CNG channel cells, membrane potential fluorescence; series mostly up to 22.9 µM
# Chain of 3',5'-cyclic-AMP phosphodiesterase 4B (Homo sapiens) (Q07343 whole entry, looked up): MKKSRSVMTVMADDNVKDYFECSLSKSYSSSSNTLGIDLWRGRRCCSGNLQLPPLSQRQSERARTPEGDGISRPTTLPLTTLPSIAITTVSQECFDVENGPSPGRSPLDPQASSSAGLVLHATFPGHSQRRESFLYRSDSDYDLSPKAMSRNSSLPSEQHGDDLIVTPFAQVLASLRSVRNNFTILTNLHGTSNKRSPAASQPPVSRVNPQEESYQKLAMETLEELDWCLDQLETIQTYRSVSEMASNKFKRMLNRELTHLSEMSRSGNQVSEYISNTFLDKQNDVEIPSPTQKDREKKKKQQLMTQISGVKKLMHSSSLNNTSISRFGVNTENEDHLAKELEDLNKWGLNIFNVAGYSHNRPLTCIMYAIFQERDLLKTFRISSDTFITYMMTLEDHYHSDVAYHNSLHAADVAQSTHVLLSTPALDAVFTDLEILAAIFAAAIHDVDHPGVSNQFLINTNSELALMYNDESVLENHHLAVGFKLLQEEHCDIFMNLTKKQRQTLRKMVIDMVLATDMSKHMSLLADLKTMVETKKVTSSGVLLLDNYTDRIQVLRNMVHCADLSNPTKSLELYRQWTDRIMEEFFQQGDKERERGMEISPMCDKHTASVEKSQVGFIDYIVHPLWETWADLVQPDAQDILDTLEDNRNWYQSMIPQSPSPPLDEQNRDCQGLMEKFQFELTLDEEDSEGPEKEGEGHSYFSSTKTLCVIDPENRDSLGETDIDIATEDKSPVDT
# In short: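 Live HEK293 cells with a modified cyclic nucleotide-gated (CNG) channel report intracellular cAMP via membrane-potential dye fluorescence (ex 535/em 590 nm). Endogenous PDE-IV was targeted. Compounds were tested at up to 22.9 uM final; RO 20-1724 100 uM served as control.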
# [9] = qHTS Assay for Lipid Storage Modulators (AID 1519; calls by dose curve); settings: Drosophila S3 cells, BODIPY lipid droplet/cell ratio, laser cytometry, cells loaded with oleic acid
# In short: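 Cells seeded at 5,000 per well were treated with compounds over a concentration series and loaded with oleic acid (400 uM, as added). Lipid droplet fluorescence (488 nm excitation, 500-530 nm channel) was read by laser-scanning cytometry and normalized to 20 uM Triacsin C.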
# [10] = molecular target: Ubiquitin carboxyl-terminal hydrolase 1 (Homo sapiens) (UniProt O94782); assay: Inhibitors of USP1/UAF1: Pilot qHTS (AID 504865); settings: purified USP1/UAF1, Ub-rhodamine cleavage fluorescence; series mostly up to 54.9 µM; note: nearly all actives have a fitted effect of over 35% in size; note: potency is the fitted concentration of half-maximal effect
# Chain of Ubiquitin carboxyl-terminal hydrolase 1 (Homo sapiens) (O94782 whole entry, looked up): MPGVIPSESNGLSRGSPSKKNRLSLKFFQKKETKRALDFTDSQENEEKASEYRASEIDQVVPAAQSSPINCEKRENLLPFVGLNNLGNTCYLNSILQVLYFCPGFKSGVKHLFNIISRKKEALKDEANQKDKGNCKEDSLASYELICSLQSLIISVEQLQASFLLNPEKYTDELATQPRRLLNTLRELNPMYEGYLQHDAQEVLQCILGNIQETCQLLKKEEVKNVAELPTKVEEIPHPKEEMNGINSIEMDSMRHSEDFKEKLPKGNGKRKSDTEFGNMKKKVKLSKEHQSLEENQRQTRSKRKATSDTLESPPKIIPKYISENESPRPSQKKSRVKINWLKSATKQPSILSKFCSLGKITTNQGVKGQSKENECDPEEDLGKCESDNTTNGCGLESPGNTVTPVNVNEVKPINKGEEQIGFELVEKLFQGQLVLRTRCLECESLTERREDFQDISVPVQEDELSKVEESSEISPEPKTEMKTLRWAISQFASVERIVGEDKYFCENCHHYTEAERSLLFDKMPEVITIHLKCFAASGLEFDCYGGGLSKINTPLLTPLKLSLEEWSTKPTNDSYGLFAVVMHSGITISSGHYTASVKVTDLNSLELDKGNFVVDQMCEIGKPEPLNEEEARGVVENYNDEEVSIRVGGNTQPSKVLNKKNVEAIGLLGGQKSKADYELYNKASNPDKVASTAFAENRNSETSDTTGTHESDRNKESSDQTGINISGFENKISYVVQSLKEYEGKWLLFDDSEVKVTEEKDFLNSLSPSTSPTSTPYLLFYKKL
# In short: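 USP1/UAF1 complex (1nM) preincubated with compound 15 min at room temperature, then Ub-Rho substrate (150nM final) added. Fluorescence read kinetically at 480/540 nm, 6 reads every 60 seconds. Buffer: 50mM HEPES pH 7.8, 0.5mM EDTA, 0.1 mg/ml BSA, 1mM TCEP, 0.01% Tween-20.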
# [11] = molecular target: Cytochrome P450 3A4 (Homo sapiens) (UniProt P08684); assay: qHTS Assay for Activators of Cytochrome P450 3A4 (AID 885); settings: recombinant CYP3A4, Luciferin-PPXE luminescence, 60 min; series mostly up to 57.1 µM; note: nearly all actives have a fitted effect of over 65% in size
# Chain of Cytochrome P450 3A4 (Homo sapiens) (P08684 whole entry, looked up): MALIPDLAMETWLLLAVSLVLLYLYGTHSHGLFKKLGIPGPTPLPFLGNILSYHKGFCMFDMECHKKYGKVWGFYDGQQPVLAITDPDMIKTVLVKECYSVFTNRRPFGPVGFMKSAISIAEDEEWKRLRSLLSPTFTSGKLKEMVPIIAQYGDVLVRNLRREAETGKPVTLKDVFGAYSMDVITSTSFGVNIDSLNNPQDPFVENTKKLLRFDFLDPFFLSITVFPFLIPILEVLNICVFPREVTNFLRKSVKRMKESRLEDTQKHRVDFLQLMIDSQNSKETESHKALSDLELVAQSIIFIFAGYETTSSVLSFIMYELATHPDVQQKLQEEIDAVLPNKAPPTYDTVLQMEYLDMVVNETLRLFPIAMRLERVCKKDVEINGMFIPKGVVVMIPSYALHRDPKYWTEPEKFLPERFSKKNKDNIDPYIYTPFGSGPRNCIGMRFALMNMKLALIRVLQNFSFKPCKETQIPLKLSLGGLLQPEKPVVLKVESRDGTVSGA
# In short: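 Quantitative HTS format: compounds preincubated with 20nM human CYP3A4 and Luciferin-PPXE substrate at KM, reaction started by NADPH regeneration, stopped after 60 min, luciferase luminescence read 20 min later.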
# [12] = Confirmation and Secondary Assay for Modulators of Hemoglobin Beta Chain Splicing at IVS2 654 locus (AID 910); settings: HeLa EGFP-654 splicing reporter, GFP fluorescence, 48 h; series mostly up to 38.3 µM;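 note: HeLa cells stably carrying EGFP split by mutant beta-globin IVS2-654 intron; per-well total GFP intensity by laser scanning cytometry after 2-day treatment; % of control where 0% means no effect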
# In short: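 Readout: per-well total peak green fluorescence (488 nm ex, 500–520 nm em) from objects 5–250 µm, reflecting correct splicing of an EGFP-654 reporter. Compounds were applied for 2 days at 37 °C to overnight-plated HeLa EGFP-654 cells; controls were DMSO and 500 nM IVS2-654 PNA.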
# [13] = Confirmation and Secondary Assay for Modulators of Hemoglobin Beta Chain Splicing at IVS2 705 locus (AID 930); settings: HeLa EGFP-705 splicing reporter, GFP fluorescence, 48 h; series mostly up to 38.3 µM;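 note: HeLa cells stably expressing the EGFP-705 splicing reporter; GFP fluorescence per well restored by corrected splicing of the IVS2-705 intron in EGFP; % of control where 0% means no effect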
# In short: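 Splice-correction reporter: EGFP cDNA split by beta-globin intron 2 bearing the 705 mutation, stably in HeLa. Compound incubation 2 days, 37C; fluorescent objects 5-250 µm summed per well.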
# [14] = molecular target: Cytochrome P450 3A4 (Homo sapiens) (UniProt P08684); assay: qHTS Assay for Inhibitors and Substrates of Cytochrome P450 3A4 (AID 884); settings: recombinant CYP3A4, Luciferin-PPXE luminescence; series mostly up to 57.1 µM; note: % is set by controls: 0 for no effect and ±100 for the full control effect; nearly all actives have a fitted effect of over 50% in size
# In short: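 20 nM human CYP3A4 with 25 uM Luciferin-PPXE (at KM) in 200 mM KPO4, preincubated 10 min with compound; NADPH regeneration started a 60 min RT reaction. Luciferin detected by luminescence, normalized to 57 uM ketoconazole as full inhibition.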
# [15] = molecular target: Cytochrome P450 1A2 (Homo sapiens) (UniProt P05177); assay: p450-cyp1a2 (AID 410; calls by dose curve; note: potency is the fitted concentration of half-maximal effect;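 for activity change, negative = inhibition: -100% = full effect of reference inhibitor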); settings: recombinant CYP1A2, luciferin-ME demethylation, luminescence; series mostly up to 57 µM
# Chain of Cytochrome P450 1A2 (Homo sapiens) (P05177 whole entry, looked up): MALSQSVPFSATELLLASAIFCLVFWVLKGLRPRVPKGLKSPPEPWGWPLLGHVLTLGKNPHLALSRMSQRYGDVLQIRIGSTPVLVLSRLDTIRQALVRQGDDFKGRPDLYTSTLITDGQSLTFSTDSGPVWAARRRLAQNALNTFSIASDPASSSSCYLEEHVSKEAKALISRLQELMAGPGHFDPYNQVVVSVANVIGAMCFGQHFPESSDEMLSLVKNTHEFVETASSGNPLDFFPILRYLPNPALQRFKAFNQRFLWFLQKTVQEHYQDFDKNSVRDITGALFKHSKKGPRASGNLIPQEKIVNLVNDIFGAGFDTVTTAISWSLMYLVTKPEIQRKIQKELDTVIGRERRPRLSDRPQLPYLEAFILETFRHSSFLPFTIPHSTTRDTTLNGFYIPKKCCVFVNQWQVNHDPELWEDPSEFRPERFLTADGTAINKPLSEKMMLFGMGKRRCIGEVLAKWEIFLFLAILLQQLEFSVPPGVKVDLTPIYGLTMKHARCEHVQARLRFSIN
# In short: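 Human CYP1A2 (20nM) demethylated Luciferin-ME at its Km (100uM) in 100mM KPO4. After 10 min compound preincubation, NADPH regeneration ran the reaction 60 min at room temperature. Luciferin was read by luminescence, normalized to 57 uM furafylline.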
# [16] = molecular target: ATP-dependent 6-phosphofructokinase (Trypanosoma brucei brucei) (UniProt O15648); assay: qHTS Assay to Find Inhibitors of T. brucei phosphofructokinase: hit validation (AID 492961); settings: T. brucei PFK, ADP-Glo luminescence; series mostly up to 24.3 µM
# Chain of ATP-dependent 6-phosphofructokinase (Trypanosoma brucei brucei) (O15648 whole entry, looked up): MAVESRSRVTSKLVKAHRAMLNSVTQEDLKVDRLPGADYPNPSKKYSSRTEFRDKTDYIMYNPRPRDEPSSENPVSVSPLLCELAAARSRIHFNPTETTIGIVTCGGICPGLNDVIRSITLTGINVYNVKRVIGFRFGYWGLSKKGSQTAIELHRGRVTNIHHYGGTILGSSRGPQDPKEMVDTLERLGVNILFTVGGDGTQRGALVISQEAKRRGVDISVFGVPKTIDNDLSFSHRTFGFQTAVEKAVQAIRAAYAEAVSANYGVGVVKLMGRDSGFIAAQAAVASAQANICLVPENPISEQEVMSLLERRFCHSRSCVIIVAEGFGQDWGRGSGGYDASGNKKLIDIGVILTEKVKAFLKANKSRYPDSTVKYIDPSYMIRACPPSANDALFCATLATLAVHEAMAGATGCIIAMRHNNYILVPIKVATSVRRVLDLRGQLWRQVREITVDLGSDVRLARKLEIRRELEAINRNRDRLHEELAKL
# In short: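 ADP-Glo luminescence read-out of ADP formed by 1.25 nM PFK from 0.1 mM ATP and 0.5 mM F6P (TEA pH 8.0, 45 min, RT). Compounds titrated; activity normalized to no-enzyme and full-enzyme controls.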
# [17] = qHTS profiling for inhibitors of Plasmodium falciparum proliferation (AID 504749);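 note: 0% = DMSO vehicle and full inhibition = artemisinin control; nearly all actives have a fitted effect of over 60% in size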; settings: P. falciparum in erythrocytes, SYBR Green DNA, 72 h, at 12.8 µM (top of the series)
# In short: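 Three-day growth assay of blood-stage parasites in erythrocytes (0.3% parasitemia, 2.5% hematocrit) at 37 C, 5% CO2, quantified by SYBR Green DNA staining after overnight detergent lysis.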
# [18] = molecular target: Cytochrome P450 2C19 (Homo sapiens) (UniProt P33261); assay: qHTS Assay for Inhibitors and Substrates of Cytochrome P450 2C19 (AID 899); settings: recombinant CYP2C19, luciferin-H EGE luminescence; series mostly up to 57.1 µM; note: potency is the fitted concentration of half-maximal effect; nearly all actives have a fitted effect of over 60% in size
# Chain of Cytochrome P450 2C19 (Homo sapiens) (P33261 whole entry, looked up): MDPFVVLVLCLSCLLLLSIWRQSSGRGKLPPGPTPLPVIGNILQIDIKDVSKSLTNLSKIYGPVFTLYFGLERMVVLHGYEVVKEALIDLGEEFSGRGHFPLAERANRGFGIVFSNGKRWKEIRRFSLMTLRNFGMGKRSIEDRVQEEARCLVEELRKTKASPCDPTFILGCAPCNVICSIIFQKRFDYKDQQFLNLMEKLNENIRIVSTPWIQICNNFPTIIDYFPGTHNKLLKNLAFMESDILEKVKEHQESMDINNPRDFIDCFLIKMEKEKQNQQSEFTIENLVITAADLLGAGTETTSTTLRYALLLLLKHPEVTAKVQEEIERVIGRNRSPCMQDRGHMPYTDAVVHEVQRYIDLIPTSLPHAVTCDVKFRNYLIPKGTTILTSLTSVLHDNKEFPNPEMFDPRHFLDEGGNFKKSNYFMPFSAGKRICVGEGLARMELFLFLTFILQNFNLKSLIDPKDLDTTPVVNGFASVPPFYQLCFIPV
# In short: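 Luminescence readout of luciferin formed from 10uM Luciferin-H EGE (KM level) by 5 nM CYP2C19 in 50mM KPO4. 60 min NADPH-driven reaction at 37C after 10 min compound preincubation; data scaled to 57uM ketoconazole inhibition.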
# [19] = measured here: cell count channel max response
# [20] = measured here: lipid channel max response
smiles,measurement,setting,value
N#Cc1ccccc1-c1ccc2ncnc(NCc3cccs3)c2c1,Potency,[1],> 11.4 µM (inactive)
same,"activity change, negative = inhibition",[2],-0.438% (inactive)
same,"activity change, negative = inhibition",[3],20.9% (inactive)
same,"activity, negative = inhibition",[4],-2.46% (inactive)
same,Potency,[5],> 46 µM (inactive)
same,Potency,[6],> 46 µM (inactive)
same,Potency,[7],inactive
same,Potency,[8],inactive
same,"activity change, negative = inhibition",[9]; at 57.5 µM (top of the series),2.64% (inactive)
same,max response,[9]; [19],0.851%
same,max response,[9]; [20],-0.129%
same,Potency,[10],inactive
Oc1ccc2c(c1)OCC1(O)Cc3cc(O)c(O)cc3C21 (stereo not given),Potency,[11],inactive
same,Potency,[12],inactive
same,outcome,[13],inactive
same,"activity change, negative = inhibition",[9]; at 57.5 µM (top of the series),11.4% (inactive)
same,max response,[9]; [19],-15.6%
same,max response,[9]; [20],-7.12%
same,Potency,[10],79.4 µM (active)
CN1C(CC(=O)c2ccccc2)CCCC1CC(O)c1ccccc1 (stereo not given),Potency,[14],inactive
same,Potency,[12],inactive
same,outcome,[13],inactive
same,"activity change, negative = inhibition",[9]; at 57.5 µM (top of the series),-2.13% (inactive)
same,max response,[9]; [19],13%
same,max response,[9]; [20],12.2%
same,Potency,[10],inactive
CN(C)CC/C=C1\c2ccccc2CSc2ccccc21,"activity change, negative = inhibition",[2],28.4% [at 17.2 µM] (inactive)
same,Potency,[15],inactive
same,"activity, negative = inhibition",[4],-0.2% [at 17.2 µM] (inactive)
same,Potency,[5],> 20.6 µM (inactive)
same,Potency,[6],> 20.6 µM (inactive)
same,Potency,[7],inactive
same,Potency,[8],inactive
same,"activity change, negative = inhibition",[9]; at 25.7 µM (top of the series),-6.7% (inactive)
same,max response,[9]; [19],-12.7%
same,max response,[9]; [20],-19.8%
same,outcome,[16],inactive
same,Potency,[10],inactive
same,"activity, negative = inhibition",[17]; parasite line A,4.44% (inactive)
same,"activity, negative = inhibition",[17]; parasite line B,2.26% (inactive)
FC(F)(F)c1ccccc1-c1ccc2ncnc(N3CCOCC3)c2c1,Potency,[1],> 11.4 µM (inactive)
same,Potency,[15],0.251 µM (active)
same,"activity, negative = inhibition",[4],4.75% (inactive)
same,Potency,[5],> 46 µM (inactive)
same,Potency,[6],> 46 µM (inactive)
same,Potency,[7],inactive
same,Potency,[11],inactive
same,Potency,[18],0.631 µM (active)
same,"activity change, negative = inhibition",[9]; at 57.5 µM (top of the series),5.7% (inactive)
same,max response,[9]; [19],20.5%
same,max response,[9]; [20],23.6%
same,Potency,[10],inactive
O=c1cc(-c2ccc(O)cc2)oc2cc(O[C@H]3OC(CO)C(O)C(O)C3O)cc(O)c12 (stereo not given in full),Potency,[14],inactive
same,Potency,[12],inactive
same,outcome,[13],inactive
same,"activity change, negative = inhibition",[9]; at 57.5 µM (top of the series),6.29% (inactive)
same,max response,[9]; [19],-4.63%
same,max response,[9]; [20],3.59%
C#C[C@]1(O)CCC2C3CCC4=C(CCC(=O)C4)C3CC[C@@]21C (stereo not given in full),Potency,[12],inactive
same,outcome,[13],inactive
same,"activity change, negative = inhibition",[9]; at 57.5 µM (top of the series),7.93% (inactive)
same,max response,[9]; [19],-6.89%
same,max response,[9]; [20],3.32%
same,Potency,[10],inactive
C=CC(C)(O)CCC=C(C)C (stereo not given),Potency,[7],inactive
same,"activity change, negative = inhibition",[9]; at 57.5 µM (top of the series),-9.56% (inactive)
same,max response,[9]; [19],-17.5%
same,max response,[9]; [20],-25.1%
same,Potency,[10],inactive
CN1CCN(c2ncnc3ccc(-c4cccc(NS(C)(=O)=O)c4)cc23)CC1,Potency,[1],> 11.4 µM (inactive)
same,Potency,[15],25.1 µM (active)
same,"activity, negative = inhibition",[4],-16.1% (inactive)
same,Potency,[5],> 46 µM (inactive)
same,Potency,[6],> 46 µM (inactive)
same,Potency,[7],inactive
same,Potency,[11],inactive
same,"activity change, negative = inhibition",[9]; at 57.5 µM (top of the series),-4.99% (inactive)
same,max response,[9]; [19],-11.5%
same,max response,[9]; [20],-16%
same,Potency,[10],inactive
